Several values for one entry are separate records, joined by “and”; a condition that tells them apart may be missing. Equal values may be shown once. Results filed as inconclusive are left out. Activity calls are given as the source filed them. Calls follow the shape of the full dose curve.

The values that follow come from PubChem BioAssay (NCATS).

In the experiment the target is Bile acid receptor (Homo sapiens) (UniProt Q96RI1). Description: qHTS assay for small molecule agonists of farnesoid X receptor signaling (AID 588527).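 Also: series mostly up to about 77 µM; 0% = vehicle basal and 100% = reference agonist.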 To be noted: HEK293T FXR-UAS-bla, beta-lactamase ratio, 16 h; activation: hits give high values. In a few lines: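 Read-out: beta-lactamase reporter fluorescence with CCF4 substrate in GeneBLAzer FXR-UAS-bla HEK293T cells, after 16 h compound exposure at 37 C. Response scaled between DMSO basal (0%) and chenodeoxycholic acid at 100 uM (100%).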
Chain of Bile acid receptor (Homo sapiens) (Q96RI1 whole entry, looked up): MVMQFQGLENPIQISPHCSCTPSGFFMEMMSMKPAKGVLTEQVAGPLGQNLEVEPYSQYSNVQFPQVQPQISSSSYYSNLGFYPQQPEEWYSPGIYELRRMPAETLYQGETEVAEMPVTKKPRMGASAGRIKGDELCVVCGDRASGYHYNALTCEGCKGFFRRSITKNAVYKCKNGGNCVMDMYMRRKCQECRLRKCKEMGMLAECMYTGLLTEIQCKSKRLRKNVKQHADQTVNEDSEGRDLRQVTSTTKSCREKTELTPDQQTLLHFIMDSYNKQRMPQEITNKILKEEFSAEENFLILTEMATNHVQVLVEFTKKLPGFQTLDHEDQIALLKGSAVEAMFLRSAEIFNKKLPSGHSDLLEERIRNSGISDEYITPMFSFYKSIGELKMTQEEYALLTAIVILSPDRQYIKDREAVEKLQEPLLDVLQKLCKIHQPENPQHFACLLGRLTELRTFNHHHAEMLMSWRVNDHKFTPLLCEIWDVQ
Take `Oc1ccc(C(c2ccc(O)cc2)C(Cl)(Cl)Cl)cc1`: the activation is 0.126% (inactive).

With `CN(C)Cc1cc(CN(C)C)c(O)c(CN(C)C)c1`, the activation was -0.172% (inactive).

Regarding `O=P(O)(O)O`, the activation is 0.993% (inactive).

In the case of `O=Cc1ccc(CO)o1`, the activation is 2.1% (inactive).

With `CCCCCCCC(=O)Oc1c(Br)cc(C#N)cc1Br`, the activation is 1.95% (inactive).

`c1ccc2c(c1)Cc1ccccc1-2`: the activation was 0.0131% (inactive).

For the compound `C=CCCCCCC`, the activation was -0.782% (inactive).

As to `CCCCCCCCCCCC[N+](C)(C)C`, the activation is 0.368% (inactive).

For `O=P(O)(OCc1ccccc1)OCc1ccccc1`, the activation was -0.26% (inactive).

On to `CCCCNS(=O)(=O)c1ccccc1`, for which the activation was 2.61% (inactive).

For `CCc1c(C(=O)O)c(=O)cnn1-c1ccc(Cl)cc1`, the activation is 1.28% (inactive).

As for `Cc1ccc(N=Nc2c(O)ccc3ccccc23)c(C)c1`, the activation was -0.864% (inactive).

Consider `CCCCOCC(C)OCC(C)O` (centres undefined), for which the activation is 5.12% (inactive).

For the compound `CC(C)c1ccccc1`, the activation was -3.82% (inactive).

With `CCN(Cc1c(F)cccc1Cl)c1c([N+](=O)[O-])cc(C(F)(F)F)cc1[N+](=O)[O-]`, the activation is 8.75% (inactive).

Consider `O=C(Nc1ccccc1)c1cc(Cl)ccc1O`, for which the activation is 1.59% (inactive).

Regarding `Cc1ccc(O)c(N)c1`, the activation was -0.664% (inactive).

In the case of `COc1cccc(N)c1`, the activation is 2.13% (inactive).

As to `Cn1c(=O)[nH]c(=O)n(C2CCCCC2)c1=O`, the activation was 2.64% (inactive).

Take `CC(C)C[C@H](NC(=O)OCC1c2ccccc2-c2ccccc21)C(=O)O`: the activation is -0.845% (inactive).

As to `O=C(O)c1ccc2c(c1)C(=O)OC2=O`, the activation is -5.89% (inactive).

As for `CC(C)[C@@H]1CC[C@@H](C)C[C@H]1O`, the activation is 0.612% (inactive).

Take `CC1(C)[C@@H]([C@@H](Br)C(Br)(Br)Br)[C@H]1C(=O)O[C@H](C#N)c1cccc(Oc2ccccc2)c1`: the activation is 6.35% (inactive).

Consider `O=C(O)CCCCCCC(=O)O`, for which the activation was 1.16% (inactive).

For `CCCCCCCCOc1ccc(C(=O)O)cc1`, the activation is 11.7% (inactive).

In the case of `CCCCOC(=O)/C=C\C(=O)OCCCC`, the activation was -3.9% (inactive).

On to `CC(C)c1ccc(C(C)C)cc1`, for which the activation is 2.92% (inactive).

Consider `O=[N+]([O-])c1ccc(O)cc1C(F)(F)F`, for which the activation is -0.0736% (inactive).

With `CC(=O)Nc1cccc(N)c1`, the activation is -3.44% (inactive).

As to `Nc1cccc(N)c1`, the activation was 0.315% (inactive).

As for `CCC(C)=O`, the activation was -0.657% (inactive).

Regarding `CC/C=C/C/C=C/C/C=C/CCCCCCCC(=O)OCC`, the activation is 1.74% (inactive).

Consider `Nc1ccc(S(=O)(=O)O)cc1`, for which the activation is -1.98% (inactive) and -2.03% (inactive).

For the compound `Nc1ccc(N)c(Cl)c1`, the activation was -0.837% (inactive).

Consider `COc1ccc(OC)c(OC)c1`, for which the activation is 0.0379% (inactive).

Consider `O=Cc1ccccc1Cl`, for which the activation was 0.21% (inactive).

On to `O=C=Nc1ccc(Cl)c(Cl)c1`, for which the activation was 2.96% (inactive).

As for `CCN(CC)c1ccc(N)cc1`, the activation is -0.874% (inactive).

For `Oc1ccc(Nc2ccccc2)cc1`, the activation was 0.593% (inactive).
